Results on 57 compounds are retold here after PubChem BioAssay AID652048 (National Center for Advancing Translational Sciences (NCATS), 2013).

The whole screen tested about 410,000 compounds, of which about 2,400 (0.59%) were called active. The entries come from a sample that favours actives as a whole. A number with no mark means an inactive call. Rule as the data show it: active = max activation above about 30%; inactive = the rest.

D(3) dopamine receptor (Homo sapiens), sequence (P35462 whole entry, looked up): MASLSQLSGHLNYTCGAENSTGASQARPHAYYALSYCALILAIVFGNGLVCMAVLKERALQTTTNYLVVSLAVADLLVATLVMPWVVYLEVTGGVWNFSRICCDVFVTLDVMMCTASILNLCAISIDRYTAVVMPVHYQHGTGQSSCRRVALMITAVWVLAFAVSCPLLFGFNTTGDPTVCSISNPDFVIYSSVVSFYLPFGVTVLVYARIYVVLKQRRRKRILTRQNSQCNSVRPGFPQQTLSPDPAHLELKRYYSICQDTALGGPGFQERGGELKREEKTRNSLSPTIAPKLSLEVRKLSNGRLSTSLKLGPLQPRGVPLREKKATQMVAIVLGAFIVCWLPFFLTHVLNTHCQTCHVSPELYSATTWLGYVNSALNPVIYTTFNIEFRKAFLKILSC

The target in this experiment is D(3) dopamine receptor (Homo sapiens) (UniProt P35462). In words: qHTS of D3 Dopamine Receptor Agonist: qHTS. Also: 0% is about no effect. Particulars: D3R DiscoveRx beta-arrestin cells, luminescence, 90 min; hits give high values. Summed up:
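Agonist-mode cell screen: cells plated at 1500/well and incubated overnight at 37 °C, then exposed to library compounds for 90 min at 37 °C. Detection reagent was added for 30–60 min at room temperature, and luminescence was read.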
(In qHTS, concentration-response curves come from the screen itself.)
For the compound `COc1ccccc1/C=C/C1=NC(=C\N(C)C)/C(=O)O1`, the max activation was -12.1%.
As to `COC(=O)c1cc(NC(=O)CC2C(=O)NCCN2C(=O)c2ccc(F)cc2)cc(C(=O)OC)c1` (configuration not stated), the max activation was 5.37%.
The value for `Cc1c(C(=O)OC(C)C)sc(NC(=O)c2cccnc2)c1C#N` was -1.22%; that for `C=CCOc1c2ccc(C(=O)N(CC)c3ccc(OC)cc3)cc2nn1C` was 36.4% (active); that for `COc1ccccc1N1CCN(c2ncnc3onc(-c4cccc(Cl)c4)c23)CC1` was 7.08%.
The value for `CC(=O)Oc1ccccc1C(=O)Nc1ncc([N+](=O)[O-])s1` was 6.84%.
Take `Cn1nnc2c(N3CCN(c4ccccc4)CC3)ncnc21`: the max activation is 1.99%.
In the case of `CCc1nc2ccccc2n(CCOCCOCCn2c(=O)c(CC)nc3ccccc32)c1=O` it was 1.74%.
The value for `COc1ccc(C(=O)O/N=C(\N)Cc2ccc(Cl)cc2Cl)cc1OC` was 36.2% (active); that for `COc1cccc(C(=O)Nc2ccc3oc(-c4ccc5ccccc5c4)nc3c2)c1` was 15.1%; that for `COc1ccc(CCNC(=O)CCCn2c(=O)c3ccccc3n(Cc3ccc(C)cc3)c2=O)cc1OC` was -1.49%.
In the case of `COc1ccccc1-n1c(=S)[nH]c2c(sc(=S)n2-c2ccc(C)cc2C)c1=O` it was 37.7% (active); in that of `Cc1ccc(OCCSc2nc(-c3cccs3)nc3cc(=O)[nH]n23)cc1Cl`, 6.63%.
Take `COc1ccc(-n2c(=O)c3ccccc3n(Cc3ccccc3Cl)c2=O)cc1`: the max activation is 4.01%.
In the case of `COC(=O)c1ccc(OC(=O)c2nn(C)cc2Cl)c(OC)c1` it was 1.35%; in that of `COc1ccc(S(=O)(=O)NCCSc2nnnn2-c2ccccc2)cc1`, -5.06%; in that of `COc1cc2ccccc2cc1C(=O)Nc1ccc(NC(=O)c2cccs2)cc1`, 30% (active).
On to `Cc1ccc(Cl)cc1N1CCN(C(=O)c2cccn3c(=O)c4cc(Cl)ccc4nc23)CC1`, for which the max activation was 1.63%.
In the case of `CCOc1cc(/C=C(\C#N)C(=O)Nc2ccccc2C)ccc1OCc1cc(=O)n2nc(CC)sc2n1` it was -12.7%; in that of `O=C(COC(=O)c1cc(=O)[nH]c2ccccc12)NCc1cccc(Cl)c1`, 3.7%; in that of `COC(=O)c1c(NC(=O)C(C)Oc2ccc(Cl)c(C)c2)sc(C)c1C` (configuration not stated), -8.23%.
In the case of `CCCCN(CC)CCCNC(=O)c1nn(C)c2c1CS(=O)(=O)c1ccccc1-2` it was 31.8% (active); in that of `Cc1cc(C)cc(NS(=O)(=O)c2ccc(-c3cc(C)no3)s2)c1`, -10.7%; in that of `CC1(C)[C@@H]2CC[C@@]1(C)[C@H](OC(=O)CSC#N)C2`, -0.173%.
In the case of `CCSc1nnc2c(n1)OC(c1ccc(OCC(=O)O)cc1)Nc1ccccc1-2` (configuration not stated) it was 6.71%.
On to `CCC(=O)N1N=C(c2ccc(OC)cc2)CC1c1cn(-c2ccccc2)nc1-c1cccs1` (configuration not stated), for which the max activation is -10.2%.
The value for `CC(C)c1ccc(NC(=O)CN(C)S(=O)(=O)c2ccc3c(c2)c(=O)n(C)c(=O)n3C)cc1` was 0.167%; that for `Cc1ccccc1CNC(=O)c1cccc(NC(=O)c2nsc3ccccc23)c1` was 8.47%.
In the case of `COCOc1cc(O)c(C(=O)/C=C/c2ccc(OCOC)c(OCOC)c2)c(OCOC)c1` it was 32% (active).
In the case of `Cc1nc(CN(C)C(=O)CC2C(=O)NCCN2Cc2ccc(F)cc2)cs1` (configuration not stated) it was 0.365%; in that of `O=C(CCC1N=C2c3ccccc3N=C(SCc3ccccc3F)N2C1=O)NCCc1ccccc1` (configuration not stated), 5.62%.
Consider `CCOC(=O)c1[nH]cnc1C(=O)Nc1ccccc1C`, for which the max activation is 4.49%.
The value for `Cc1cc(/C=C2/SC(=O)N(CC(=O)N3CCCC3)C2=O)ccc1N1CCOCC1` was -0.0029%.
As for `O=C(Cn1cnc2c(oc3ccccc32)c1=O)Nc1ccc(OC(F)(F)F)cc1`, the max activation is 2.62%.
The value for `Cc1cccc(NC(=O)N2CCC(CN3CCc4ccccc4C3)CC2)c1C` was -18.9%; that for `COc1ccc(-c2nc3cc(C)ccn3c2NC2CCCCC2)cc1SC1CCCCC1` was 18.2%; that for `NC(=O)C1(N2CCCCC2)CCN(C(=S)Nc2ccc(Cl)cc2)CC1` was 32.5% (active).
The value for `CC(=O)N1CCN(c2ccccc2NC(=S)NC(=O)c2cc3ccccc3o2)CC1` was -3.88%.
Regarding `CCOC(=O)[C@H](CCc1ccccc1)N[C@@H](C)C(=O)N1CC2(C[C@H]1C(=O)O)SCCS2`, the max activation is -2.59%.
The value for `CCC(C)c1ccc(O)c(/C=N/O)c1` (configuration not stated) was -1.03%; that for `Oc1ccccc1N1CCN(c2ncnc3sc(-c4ccccc4)cc23)CC1` was 31.1% (active).
The value for `Cc1c(NS(=O)(=O)c2ccc(Cl)cc2)c(=O)n(-c2ccccc2)n1C` was 0.215%.
Consider `CCCn1c(NCc2ccc(N(CC)CC)cc2)nc2ccccc21`, for which the max activation is -7.25%.
For the compound `O=C1c2cccc3cccc(c23)N1CN1CCN(c2ccccn2)CC1`, the max activation is 7.73%.
The value for `COc1ccc(CCNC(=O)COc2cc(C)cc3oc(=O)c(C)c(C)c23)cc1OC` was 42.4% (active); that for `COc1ccc(-n2cnnc2SCC(=O)Nc2cccc(S(N)(=O)=O)c2)cc1` was 0.641%; that for `COc1cc(CN(C(=O)c2ccccc2Br)c2ccccn2)cc(OC)c1OC` was -5.51%.
Consider `CCc1ccccc1NC(=O)CSc1nc(C)c(C(=O)Nc2ccccc2)c(-c2ccc(Cl)cc2)c1C#N`, for which the max activation was 3.31%.
`COc1ccc(N2CCN(C(=O)CCSCc3ccccc3F)CC2)cc1`: the max activation was 1.03%.
In the case of `CCn1c(CNC(=O)c2cc(OC)c(OC)c(OC)c2)cc2cc(C)ccc21` it was 30.2% (active); in that of `COc1cc(-c2c(-c3ccc4c(c3)OCO4)noc2C)ccc1F`, -40.8%; in that of `COc1cccc(C2=CC(=O)C[C@H](c3ccc(OC)c(OC)c3)C2)c1`, -0.655%.
Turning to `COc1cc2c(cc1CNC[C@H]1O[C@@H](n3cnc(C(N)=O)n3)[C@H](O)[C@@H]1O)OCO2`, the max activation is 4.9%.
In the case of `COc1ccc(-c2cn3c(n2)sc2cc(C(=O)Nc4ccc(F)cc4)ccc23)cc1`, the max activation is 13.3%.
In the case of `Cc1cc(OCC(=O)NCC(O)c2ccccc2)c2c(C)c(C)c(=O)oc2c1` (configuration not stated) it was 2.59%; in that of `COc1ccc(N2CCN(C(=O)CSCc3nc(-c4ccccc4Cl)oc3C)CC2)cc1`, 13.9%; in that of `Cc1ccc(C)c(N2C(=O)N(Cc3c(F)cccc3Cl)c3ccccc3S2(=O)=O)c1`, 64.6% (active).
